# PubChem BioAssay AID743415 (Broad Institute, 2014)
# Entries with a potency or affinity are not part of this list. Active and inactive are the calls of the source.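 How the source made its calls: active means compounds lowering Shn3 expression whose fitted half-maximal concentration is at most twice the top valid dose; inconclusive means flat partial decrease or an invalid curve fit; inactive means the rest.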
# Assay: reduction of endogenous Shn3 mRNA, dose response, qPCR, Clone20 cells, cherry-pick (AID 743415)
row,Compound,outcome
1,O=c1[nH]c2ccccc2n1C1CCN(C(CCc2ccccc2)c2nnnn2Cc2ccccc2)CC1 (configuration not stated),inactive
2,COC(=O)C1=C(c2ccc(OCc3ccccc3)cc2)C[C@@H]2CC[C@H]1N2C(=O)NCCCCc1ccccc1,inactive
